Rows were chosen to be rich in hits. Some 2.2% of all compounds tested hit in one or more screens of this group.
FUS suppressor: suppressors of FUS proteinopathy in yeast | 390,000 tested, 0.24% active | Potency, µM (doses to about 76.6 µM), hits mostly activators | AID 1347120 | S. cerevisiae FUS-expressing, growth rescue, OD600, 24 h;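 note: plate controls were DMSO vehicle for no effect and reference control for full effect; nearly all actives have a fitted effect of over 55% in size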
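Compound concentration series was pinned onto galactose-induced FUS-expressing yeast seeded at OD 0.005. Plates sat 24hr at 30C; absorbance at 600 nm gave growth. DMSO served as background control.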
Abeta rescue: A-beta toxicity reversal in yeast; Potency, µM (top dose mostly 46.1 µM), hits mostly activators; yeast expressing A-beta42, growth rescue, OD600, 48 h; response scale: 0% DMSO, 100% iron-clioquinol control; 410,000 tested, 0.063% active; note: nearly all actives have a fitted effect of over 55% in size
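Yeast growth medium received pinned compounds, then yeast cells expressing toxic A-beta were added; plates incubated at 30 C for 48 hr. Growth read as absorbance at 600 nm, normalized to DMSO and equimolar FeCl3 plus clioquinol controls.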
Mito fusion act: inhibitors of mitochondrial division or activators of mitochondrial fusion; AID 485298; Potency, µM (series often up to 46.1 µM), for the others: at the highest dose growth rescue (activation), usual class: activators; S. cerevisiae fusion-defective mutant growth rescue, CellTiterGlo 48 h; 320,000 tested, 0.23% active; note: % of control where 0% means no effect; nearly all actives have a fitted effect of over 45% in size
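Temperature-sensitive fusion-defective S. cerevisiae (e.g. fzo1-1, mgm1-5) were grown with compound in YPEG medium (3% ethanol, 3% glycerol) for 48 hours at 37C. Growth rescue was measured as viability by CellTiterGlo luminescence after 10 minutes at ambient.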
aSyn yeast inh: alpha-synuclein toxicity inhibition in yeast; Yeast expressing alpha-synuclein, growth rescue, BacTiter-Glo, 24 h; Potency, µM (titrated, usually from 46.1 µM), without a hit: at the top dose growth rescue (activation), usual class: activators; 370,000 tested, 0.14% active; note: % of control where 0% means no effect; nearly all actives have a fitted effect of over 65% in size
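Galactose-induced alpha-syn yeast (OD600=0.02, raffinose-pregrown) + pinned cpd, 24 hr, 30 deg C; growth by BacTiter-Glo luminescence. Growth restoration scores as activation.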
TDP43 rescue: TDP-43 toxicity inhibition in yeast | Potency, µM (doses to about 46.1 µM), for the others: at the highest dose growth rescue (activation), most hits filed as activators | TDP-43 expressing yeast growth rescue, BacTiter-Glo, 24 h | AID 652104 | 410,000 tested, 1.8% active; note: % of control where 0% means no effect; nearly all actives have a fitted effect of over 50% in size
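Galactose-induced TDP-43 yeast, OD600=0.02, compound pinned; 24 hr, 30 deg C; BacTiter-Glo luminescence for growth. Inhibitors of TDP-43 toxicity read as activators.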
ERG Ets-DNA blk: blocks human ERG Ets domain binding to DNA. P11308. fluorescence polarization, His-ERG Ets domain / labelled DNA. Potency, µM (titrated, usually from 76.9 µM), for inactives: top-dose FP activity, negative = inhibition, usual class: inhibitors. 370,000 tested, 0.028% active. AID 624246; active = well fitted inhibition curve with a large enough effect in the polarisation, with a control signal flat; inconclusive = small, poorly fitted or top-dose-only effect, or effect the other way, or a change in a side signal; inactive = no such curve, though single readings can be large or run the other way; the % refers to the polarisation;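 note: polarization taken with two DNA probes labelled with fluorescein and Texas red; % of control where 0% means no effect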
Target sequence (P11308 whole entry, looked up, the tested form may be a part): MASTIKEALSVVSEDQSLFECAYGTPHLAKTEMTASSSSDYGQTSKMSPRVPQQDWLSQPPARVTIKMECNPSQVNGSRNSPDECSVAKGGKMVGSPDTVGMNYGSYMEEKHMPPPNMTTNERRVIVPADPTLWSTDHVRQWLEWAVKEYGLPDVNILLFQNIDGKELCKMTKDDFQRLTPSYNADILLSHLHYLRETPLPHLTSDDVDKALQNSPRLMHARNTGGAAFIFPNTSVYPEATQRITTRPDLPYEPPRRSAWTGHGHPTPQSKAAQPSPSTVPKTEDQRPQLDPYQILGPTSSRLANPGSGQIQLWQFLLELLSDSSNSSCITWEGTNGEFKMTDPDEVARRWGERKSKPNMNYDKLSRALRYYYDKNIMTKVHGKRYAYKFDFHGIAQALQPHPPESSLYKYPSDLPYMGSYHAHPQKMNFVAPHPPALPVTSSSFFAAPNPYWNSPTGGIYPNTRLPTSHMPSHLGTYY
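His-tagged ERG Ets domain (1 uM in the protein solution; 300mM KCl, 50mM Tris-HCl, 1mM EDTA, 1mM DTT, pH 7.5) received compound, then a probe mix of 5 nM fluorescein-DNA and 100nM Texas-615-DNA. Fluorescence polarization was read for both dyes.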
The depositor's hits bear a star; i = inactive; ? = inconclusive; nt = not tested or not shown; ! = not confirmed by another sample; [ ] = dose if it differs, or a comment. Unless noted, calls come from the whole dose curve; as a rule, active = well fitted curve in the direction sought with a large enough effect; inconclusive = small, poorly fitted or top-dose-only effect, or another doubt; inactive = no such curve, though single readings can be large; an effect the other way counts as inactive or inconclusive. Potency is the fitted concentration of half-maximal effect.

SMILES	FUS suppressor	Abeta rescue	Mito fusion act	aSyn yeast inh	TDP43 rescue	ERG Ets-DNA blk
CCOc1ccc(-c2[nH]ncc2-c2ccc(OC)c(OC)c2)c(O)c1	?	i	17%	-4%	-6%	0%
CC1c2cc3c(cc2CCN1CC(=O)Nc1ccccc1)OCCCO3 (configuration not stated)	i	i	-3%	0%	4%	-1%
CC(=O)N1CCc2cc(S(=O)(=O)NC(Cc3ccccc3)C(=O)Nc3ccc(C)cc3C)ccc21 (configuration not stated)	i	i	nt	nt	0%	1%
Fc1ccc(CNc2cc(-c3ccccc3)nc3nncn23)cc1	?	i	nt	nt	18µM*	-3%
COc1ccc(Nc2nc3c(S(=O)(=O)c4ccc(Br)cc4)nnn3c3ccsc23)c(OC)c1	i	i	nt	nt	-4%	2%
COc1ccc(C(=O)NC(=S)NNC(=O)c2ccc(C)cc2)cc1	i	?	nt	24%	0%	-8%
c1ccc(OCc2nc(-c3ccncc3)no2)cc1	i	i	4%	4%	11µM*	-3%
CC(C)(C)c1ccc2c(c1)OC(C(=O)N/N=C\c1ccccn1)CO2 (configuration not stated)	nt	?	16µM*	14µM*	?	4%
CC(C)C[C@@H](CN1CCC[C@@H]1CN1C(=S)NC[C@@H]1Cc1ccc(O)cc1)N1C[C@H](Cc2ccc(O)cc2)N(CCc2ccccc2)C1=S	35µM*	i	nt	-4%	-1%	nt
Cn1c(=O)c2c(SCC(=O)N3CCc4ccccc43)nc(-c3cccc(F)c3)nc2n(C)c1=O	i	i	nt	nt	10%[9.22 µM]	5%
N#C/C(=C(/O)CSc1nnc(Cc2cccs2)n1C1CCCCC1)c1nc2ccccc2[nH]1	50µM*	i	?	0%	9%	7%
CCOC(=O)[C@]12CCCC=C1N(CCC1=CCCCC1)C(=O)[C@H](CC(=O)NCc1ccc(OC)c(OC)c1)C2	i	i	nt	-14%	0%	nt
CC(C)(C)C(=O)N1CCC[C@H]1C(O)(c1ccccc1)c1ccccc1	i	i	35µM*	2%	-1%	-5%
CCCC[C@@H]1CNC(=S)N1CCc1cccc2ccccc12	i	?	7%	21%	35µM*	-1%
O=C(O)C1C2CCC(CC2)C1C(=O)N1CCN(Cc2ccc(F)cc2)CC1 (configuration not stated)	i	i	-2%	5%	20µM*	-5%
COc1ccc(-c2c(C)nn3c(C(F)(F)F)cc(-c4ccccc4)nc23)cc1	i	i	nt	nt	?	1%
COc1ccc(/C=C/c2noc(-c3ccccc3O)n2)cc1	i	i	-2%	0%	-4%	1%
C/C(=N\Nc1cc(C)nc(-c2ccccc2O)n1)c1ccccc1O	i	i	6%	-9%	11µM*	5%
COc1cc(F)c(S(=O)(=O)N2CCCN(S(=O)(=O)c3cccc(N)c3)CC2)c(F)c1	i	nt	nt	nt	nt	nt
Cc1ccc(C(=O)Nc2nc(C(C)(C)C)cs2)s1	i	i	11%	-38%	14µM*	-1%
COc1cc2c(cc1OC)C(C)N(C(=O)c1sccc1C)CC2 (configuration not stated)	i	i	1%	-19%	?	10%
CCCCCCSc1ccc(-c2nc3ccc(C)cn3c2NCCCC)cc1OC	16µM*	i	nt	-63%	-93%	nt
O=[N+]([O-])c1cc([N+](=O)[O-])c2cccnc2c1Oc1ccccc1O	nt	i	-8%	4%	2µM*	13%
CCn1c(=NC(=O)CSC(C)=O)sc2cc(OC)ccc21	i	?	18%	4%	14µM*	9%
Cc1cc(Br)ccc1NC(=O)COc1cc(=O)n(C)c2ccccc12	i	i	nt	nt	-2%	5%
SMILES	FUS suppressor	Abeta rescue	Mito fusion act	aSyn yeast inh	TDP43 rescue	ERG Ets-DNA blk
CCn1c(=O)c2cc(C(=O)NC3CCCCCC3)sc2c2ccccc21	i	i	nt	nt	16µM*	?
CCSc1nnc(-c2ccncc2)o1	i	i	-2%	-1%	-2%	-8%
COc1ccccc1Cc1nc2ccccc2nc1SCC(=O)N1CCN(c2ccccc2)CC1	i	i	nt	nt	0%	0%
O=C(Nc1ccccc1)c1ccc(Nc2c([N+](=O)[O-])cc([N+](=O)[O-])c3ccccc23)cc1	i	i	-19%	-2%	3%	-10%
c1ccc(CCn2nnc(-c3ccc(N4CCOCC4)cc3)n2)cc1	i	nt	nt	nt	nt	nt
O=S(=O)(c1ccccc1C(F)(F)F)N1CCN(c2nc(-c3cccs3)nc3ccccc23)CC1	nt	nt	nt	2%	nt	nt
C/C(=N\Nc1ccccc1Cl)c1ccc(-n2ccnc2)cc1	i	i	-17%	0%	7.1µM*	-14%
O=C(CN1CCN(S(=O)(=O)c2cc(Cl)ccc2Cl)CC1)Nc1cccc(F)c1	i	i	nt	9%	35µM*	0%
CC1=C(c2ccc(C)cc2)S(=O)(=O)N(Cc2ccc(C(=O)Nc3ccc(C)c(F)c3)cc2)C1=O	i	i	nt	nt	0%	2%
CCCCCCCCN1C(=O)[C@H](CC(=O)NCCCN2CCCC2=O)C[C@@]2(C(=O)OCC)CCCC=C12	?	i	nt	7%	21%	nt
CCCCc1nn2c(=O)cc(COC(=O)c3ccc(NC(=O)c4ccccc4Cl)cc3)nc2s1	i	i	nt	nt	3%	2%
O=C(Nc1ccc(F)cc1)c1cccnc1NCCc1ccccc1	i	i	18µM*	-10%	13µM*	-6%
Cc1ccc(-c2csc(Nc3ccccn3)n2)cc1	i	?	2%	-25%	3.2µM*	2%
Cc1c(NC(=O)Cc2ccc(Cl)cc2)cccc1-c1nc2cccnc2s1	i	i	nt	nt	8%	5%
COc1ccc(-c2cnc(C)o2)cc1S(=O)(=O)Nc1c(C)cc(C)cc1C	i	i	nt	nt	25µM*	-1%
COC(=O)c1cc2oc(C)cc2n1Cc1cccc(Cl)c1	i	i	nt	nt	7%	-2%
C/C(=N\NC(=S)NC(C)C)c1ccccc1	i	11µM*	-23%	-9%	23%	-10%
COc1ccc(CCNC(=O)c2ccc3c(Cl)c4c(nc3c2)CCCC4)c(OC)c1	i	i	nt	nt	35µM*	3%

High-throughput results: PubChem BioAssay, National Center for Advancing Translational Sciences (NCATS)
